Experimental data taken from the supplement of paper PMC11732987, “Enantioselective OTUD7B fragment discovery through chemoproteomics screening and high-throughput optimisation” (Communications Chemistry, 2025).

Columns and labels:
Test in all cases: log2 ratio of Biotin-Ahx-Ub-VS probe labelling (fragment/DMSO); higher = less target engagement (more negative = stronger competition), active = hit call of the paper (q ≤ 0.05, log2 ratio ≤ -1)
Conditions in all cases: compound concentration: 200 uM; treatment time: 3 h
USP34 = USP34 (UniProt Q70CQ2)
USP34, sequence (Q70CQ2 whole entry, the tested form may be a part): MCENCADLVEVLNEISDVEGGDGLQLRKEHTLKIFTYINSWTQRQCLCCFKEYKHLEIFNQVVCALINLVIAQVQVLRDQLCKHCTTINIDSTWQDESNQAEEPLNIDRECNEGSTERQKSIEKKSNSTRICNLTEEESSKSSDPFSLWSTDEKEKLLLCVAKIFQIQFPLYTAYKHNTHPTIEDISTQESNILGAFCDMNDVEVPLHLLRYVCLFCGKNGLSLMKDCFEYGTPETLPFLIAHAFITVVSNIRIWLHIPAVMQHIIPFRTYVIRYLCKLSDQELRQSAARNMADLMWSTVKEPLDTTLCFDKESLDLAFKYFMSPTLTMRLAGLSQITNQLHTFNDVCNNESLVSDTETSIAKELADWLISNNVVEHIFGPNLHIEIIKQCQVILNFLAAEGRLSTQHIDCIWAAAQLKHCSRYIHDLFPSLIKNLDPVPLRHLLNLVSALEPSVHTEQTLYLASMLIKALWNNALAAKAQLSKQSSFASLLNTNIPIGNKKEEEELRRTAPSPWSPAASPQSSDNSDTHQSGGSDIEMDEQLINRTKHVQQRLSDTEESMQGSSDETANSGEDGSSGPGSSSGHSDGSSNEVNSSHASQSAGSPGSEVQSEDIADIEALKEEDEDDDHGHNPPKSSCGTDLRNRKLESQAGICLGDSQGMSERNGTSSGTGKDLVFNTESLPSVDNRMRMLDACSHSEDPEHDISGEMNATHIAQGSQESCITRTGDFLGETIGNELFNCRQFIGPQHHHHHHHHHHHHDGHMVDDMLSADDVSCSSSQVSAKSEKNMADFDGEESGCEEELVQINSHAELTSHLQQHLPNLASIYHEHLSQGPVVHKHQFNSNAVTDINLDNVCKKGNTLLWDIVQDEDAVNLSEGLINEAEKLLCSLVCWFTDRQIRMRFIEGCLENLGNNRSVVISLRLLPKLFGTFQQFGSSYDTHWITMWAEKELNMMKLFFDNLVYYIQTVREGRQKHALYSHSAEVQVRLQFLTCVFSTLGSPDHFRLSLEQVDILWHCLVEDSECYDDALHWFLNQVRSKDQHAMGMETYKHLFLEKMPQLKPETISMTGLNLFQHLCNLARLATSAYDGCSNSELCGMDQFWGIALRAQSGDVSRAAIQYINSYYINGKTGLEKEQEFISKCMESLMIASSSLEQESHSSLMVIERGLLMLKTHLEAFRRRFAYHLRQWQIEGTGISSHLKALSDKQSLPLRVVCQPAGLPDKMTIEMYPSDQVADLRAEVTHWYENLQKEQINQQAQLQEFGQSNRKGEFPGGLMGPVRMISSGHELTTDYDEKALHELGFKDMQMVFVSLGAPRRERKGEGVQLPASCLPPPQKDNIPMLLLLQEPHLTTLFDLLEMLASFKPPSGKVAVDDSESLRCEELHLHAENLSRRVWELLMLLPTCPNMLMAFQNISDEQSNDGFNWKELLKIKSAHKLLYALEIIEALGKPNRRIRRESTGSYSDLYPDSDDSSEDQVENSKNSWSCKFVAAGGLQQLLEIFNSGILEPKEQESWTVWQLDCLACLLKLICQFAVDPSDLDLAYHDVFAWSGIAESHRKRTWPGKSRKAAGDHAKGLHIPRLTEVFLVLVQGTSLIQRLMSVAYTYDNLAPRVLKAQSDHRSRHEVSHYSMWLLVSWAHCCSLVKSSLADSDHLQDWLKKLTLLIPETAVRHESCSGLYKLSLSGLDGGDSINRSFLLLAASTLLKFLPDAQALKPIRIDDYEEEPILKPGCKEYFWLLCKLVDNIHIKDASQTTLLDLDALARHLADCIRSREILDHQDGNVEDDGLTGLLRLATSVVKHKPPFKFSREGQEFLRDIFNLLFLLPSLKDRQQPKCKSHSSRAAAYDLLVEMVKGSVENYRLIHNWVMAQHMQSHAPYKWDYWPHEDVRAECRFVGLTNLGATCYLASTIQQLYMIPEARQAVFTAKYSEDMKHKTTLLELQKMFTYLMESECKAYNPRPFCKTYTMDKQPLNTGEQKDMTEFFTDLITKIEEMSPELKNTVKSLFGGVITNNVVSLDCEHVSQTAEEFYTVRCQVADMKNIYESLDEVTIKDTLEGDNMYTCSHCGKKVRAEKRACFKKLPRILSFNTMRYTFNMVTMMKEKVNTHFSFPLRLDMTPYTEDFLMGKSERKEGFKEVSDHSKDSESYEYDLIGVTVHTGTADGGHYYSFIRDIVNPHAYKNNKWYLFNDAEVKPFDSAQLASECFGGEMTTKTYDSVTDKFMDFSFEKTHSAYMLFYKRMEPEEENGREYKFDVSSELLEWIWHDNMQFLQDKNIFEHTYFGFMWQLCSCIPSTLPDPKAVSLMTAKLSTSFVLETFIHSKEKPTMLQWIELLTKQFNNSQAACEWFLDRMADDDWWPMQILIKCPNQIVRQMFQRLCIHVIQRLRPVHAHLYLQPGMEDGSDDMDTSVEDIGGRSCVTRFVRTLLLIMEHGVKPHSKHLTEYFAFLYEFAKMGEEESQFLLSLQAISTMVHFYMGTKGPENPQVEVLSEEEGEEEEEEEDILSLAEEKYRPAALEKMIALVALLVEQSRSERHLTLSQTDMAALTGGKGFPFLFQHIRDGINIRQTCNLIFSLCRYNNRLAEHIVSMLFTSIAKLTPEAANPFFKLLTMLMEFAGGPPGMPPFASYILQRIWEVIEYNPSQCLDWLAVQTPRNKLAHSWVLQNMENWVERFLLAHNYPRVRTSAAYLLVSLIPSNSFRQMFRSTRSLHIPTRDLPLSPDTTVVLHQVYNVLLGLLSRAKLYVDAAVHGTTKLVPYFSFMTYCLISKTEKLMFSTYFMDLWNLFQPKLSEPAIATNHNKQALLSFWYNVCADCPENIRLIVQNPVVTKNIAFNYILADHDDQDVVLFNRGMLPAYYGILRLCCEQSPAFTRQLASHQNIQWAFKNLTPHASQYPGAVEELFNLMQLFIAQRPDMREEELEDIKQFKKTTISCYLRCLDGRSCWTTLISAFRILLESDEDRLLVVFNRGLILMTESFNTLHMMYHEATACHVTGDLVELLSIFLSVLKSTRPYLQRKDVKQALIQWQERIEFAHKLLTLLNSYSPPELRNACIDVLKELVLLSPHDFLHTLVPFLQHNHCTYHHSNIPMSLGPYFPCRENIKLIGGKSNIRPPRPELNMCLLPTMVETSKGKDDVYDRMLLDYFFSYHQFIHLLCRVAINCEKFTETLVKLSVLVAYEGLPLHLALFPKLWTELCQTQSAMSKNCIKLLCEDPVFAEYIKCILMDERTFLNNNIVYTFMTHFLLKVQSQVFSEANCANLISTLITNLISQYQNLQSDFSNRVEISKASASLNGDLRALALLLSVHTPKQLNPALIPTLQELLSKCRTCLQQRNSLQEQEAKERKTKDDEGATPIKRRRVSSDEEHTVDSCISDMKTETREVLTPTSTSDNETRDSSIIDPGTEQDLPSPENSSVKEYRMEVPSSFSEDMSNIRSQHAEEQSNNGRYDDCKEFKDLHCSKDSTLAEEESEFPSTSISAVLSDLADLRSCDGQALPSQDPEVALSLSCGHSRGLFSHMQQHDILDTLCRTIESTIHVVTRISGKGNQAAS
Method in brief: (§1)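 Fragment (200 µM) or vehicle was incubated for 3 h with triplicate HEK293T lysate samples of 495 µg, which were then treated with Biotin-Ahx-Ub-VS at 0.5 µM final for 1 h. Labelled DUBs were enriched on NeutrAvidin, digested with LysC and trypsin, and analysed by diaPASEF LC-MS/MS. Values are average log2 fragment/vehicle ratios from an unpaired t-test on global-median-normalised Spectronaut label-free quantities, using proteins with ≥2 unique peptides.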

USP36 = biological target: T1, USP36 (UniProt Q9P275)
T1 sequence (whole entry): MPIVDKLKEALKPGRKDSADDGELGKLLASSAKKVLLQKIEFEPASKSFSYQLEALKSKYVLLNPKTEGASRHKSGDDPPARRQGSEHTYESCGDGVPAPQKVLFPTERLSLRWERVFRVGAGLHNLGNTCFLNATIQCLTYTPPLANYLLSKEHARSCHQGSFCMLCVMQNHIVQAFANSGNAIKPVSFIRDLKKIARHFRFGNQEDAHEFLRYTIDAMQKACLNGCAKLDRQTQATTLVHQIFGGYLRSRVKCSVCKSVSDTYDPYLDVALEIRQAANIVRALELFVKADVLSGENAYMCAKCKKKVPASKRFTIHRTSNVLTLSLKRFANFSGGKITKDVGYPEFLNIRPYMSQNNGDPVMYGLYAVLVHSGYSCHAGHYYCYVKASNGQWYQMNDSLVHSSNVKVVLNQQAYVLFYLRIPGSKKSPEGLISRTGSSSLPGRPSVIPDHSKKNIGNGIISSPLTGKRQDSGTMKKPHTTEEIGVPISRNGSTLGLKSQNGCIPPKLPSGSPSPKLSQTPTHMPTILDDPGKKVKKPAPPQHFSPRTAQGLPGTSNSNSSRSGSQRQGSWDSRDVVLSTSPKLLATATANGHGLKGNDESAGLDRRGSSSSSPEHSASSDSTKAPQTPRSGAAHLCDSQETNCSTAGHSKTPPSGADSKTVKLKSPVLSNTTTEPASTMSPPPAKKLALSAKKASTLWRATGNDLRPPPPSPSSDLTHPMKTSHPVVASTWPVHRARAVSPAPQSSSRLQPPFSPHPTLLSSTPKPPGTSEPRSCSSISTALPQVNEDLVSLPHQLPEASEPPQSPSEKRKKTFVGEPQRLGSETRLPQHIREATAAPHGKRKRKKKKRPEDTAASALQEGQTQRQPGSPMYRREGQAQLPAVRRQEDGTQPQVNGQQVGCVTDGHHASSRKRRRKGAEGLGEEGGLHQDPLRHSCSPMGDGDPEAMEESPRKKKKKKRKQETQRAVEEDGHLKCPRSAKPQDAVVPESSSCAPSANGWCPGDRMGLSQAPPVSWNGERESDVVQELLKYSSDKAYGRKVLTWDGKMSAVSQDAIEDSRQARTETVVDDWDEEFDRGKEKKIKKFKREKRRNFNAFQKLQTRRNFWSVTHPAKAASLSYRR
Method in brief: as §1

USP38 = biological target: T2, USP38 (UniProt Q8NB14)
T2 sequence (whole entry): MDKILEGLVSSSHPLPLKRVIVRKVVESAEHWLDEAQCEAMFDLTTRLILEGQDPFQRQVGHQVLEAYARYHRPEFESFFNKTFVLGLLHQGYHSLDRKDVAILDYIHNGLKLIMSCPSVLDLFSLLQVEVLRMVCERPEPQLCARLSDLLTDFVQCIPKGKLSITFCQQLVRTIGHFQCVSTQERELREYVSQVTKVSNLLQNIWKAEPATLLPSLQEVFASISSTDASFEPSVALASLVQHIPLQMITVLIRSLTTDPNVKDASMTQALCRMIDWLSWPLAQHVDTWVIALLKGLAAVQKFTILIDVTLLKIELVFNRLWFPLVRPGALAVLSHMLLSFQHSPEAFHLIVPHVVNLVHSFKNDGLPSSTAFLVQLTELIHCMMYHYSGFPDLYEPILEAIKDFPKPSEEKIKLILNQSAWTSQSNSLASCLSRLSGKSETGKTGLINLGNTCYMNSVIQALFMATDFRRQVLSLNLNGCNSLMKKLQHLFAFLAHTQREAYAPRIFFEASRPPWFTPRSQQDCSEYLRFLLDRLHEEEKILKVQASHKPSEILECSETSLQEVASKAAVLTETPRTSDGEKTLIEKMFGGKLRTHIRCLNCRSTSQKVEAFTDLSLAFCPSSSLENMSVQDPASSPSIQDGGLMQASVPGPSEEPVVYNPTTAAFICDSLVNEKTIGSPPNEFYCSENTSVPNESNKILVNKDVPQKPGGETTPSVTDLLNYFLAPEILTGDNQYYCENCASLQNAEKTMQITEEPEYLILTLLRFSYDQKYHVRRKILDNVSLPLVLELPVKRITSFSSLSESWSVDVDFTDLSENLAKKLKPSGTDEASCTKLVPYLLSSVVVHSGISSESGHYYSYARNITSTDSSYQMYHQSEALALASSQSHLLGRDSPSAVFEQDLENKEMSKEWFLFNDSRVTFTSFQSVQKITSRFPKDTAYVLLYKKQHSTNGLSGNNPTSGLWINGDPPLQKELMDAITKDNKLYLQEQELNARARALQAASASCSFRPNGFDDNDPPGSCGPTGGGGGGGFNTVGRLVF
Method in brief: as §1

USP39 = biological target: T3, USP39 (UniProt Q53GS9)
T3 sequence (whole entry): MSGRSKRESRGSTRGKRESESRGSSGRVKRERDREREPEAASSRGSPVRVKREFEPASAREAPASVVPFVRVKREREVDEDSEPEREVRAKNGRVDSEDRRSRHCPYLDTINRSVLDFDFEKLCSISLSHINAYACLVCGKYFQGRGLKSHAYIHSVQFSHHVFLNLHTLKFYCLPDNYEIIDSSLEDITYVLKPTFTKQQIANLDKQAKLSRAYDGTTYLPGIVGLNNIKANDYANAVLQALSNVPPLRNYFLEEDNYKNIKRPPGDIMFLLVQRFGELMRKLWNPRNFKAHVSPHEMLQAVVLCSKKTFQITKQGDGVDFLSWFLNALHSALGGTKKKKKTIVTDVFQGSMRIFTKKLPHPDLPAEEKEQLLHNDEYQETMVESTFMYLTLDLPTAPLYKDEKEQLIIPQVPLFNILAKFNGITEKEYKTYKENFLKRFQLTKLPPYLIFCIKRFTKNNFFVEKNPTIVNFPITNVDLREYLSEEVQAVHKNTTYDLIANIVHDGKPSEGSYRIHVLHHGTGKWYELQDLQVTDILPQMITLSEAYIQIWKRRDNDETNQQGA
Method in brief: as §1

USP4 = biological target: T4, USP4 (UniProt Q13107)
T4 sequence (whole entry): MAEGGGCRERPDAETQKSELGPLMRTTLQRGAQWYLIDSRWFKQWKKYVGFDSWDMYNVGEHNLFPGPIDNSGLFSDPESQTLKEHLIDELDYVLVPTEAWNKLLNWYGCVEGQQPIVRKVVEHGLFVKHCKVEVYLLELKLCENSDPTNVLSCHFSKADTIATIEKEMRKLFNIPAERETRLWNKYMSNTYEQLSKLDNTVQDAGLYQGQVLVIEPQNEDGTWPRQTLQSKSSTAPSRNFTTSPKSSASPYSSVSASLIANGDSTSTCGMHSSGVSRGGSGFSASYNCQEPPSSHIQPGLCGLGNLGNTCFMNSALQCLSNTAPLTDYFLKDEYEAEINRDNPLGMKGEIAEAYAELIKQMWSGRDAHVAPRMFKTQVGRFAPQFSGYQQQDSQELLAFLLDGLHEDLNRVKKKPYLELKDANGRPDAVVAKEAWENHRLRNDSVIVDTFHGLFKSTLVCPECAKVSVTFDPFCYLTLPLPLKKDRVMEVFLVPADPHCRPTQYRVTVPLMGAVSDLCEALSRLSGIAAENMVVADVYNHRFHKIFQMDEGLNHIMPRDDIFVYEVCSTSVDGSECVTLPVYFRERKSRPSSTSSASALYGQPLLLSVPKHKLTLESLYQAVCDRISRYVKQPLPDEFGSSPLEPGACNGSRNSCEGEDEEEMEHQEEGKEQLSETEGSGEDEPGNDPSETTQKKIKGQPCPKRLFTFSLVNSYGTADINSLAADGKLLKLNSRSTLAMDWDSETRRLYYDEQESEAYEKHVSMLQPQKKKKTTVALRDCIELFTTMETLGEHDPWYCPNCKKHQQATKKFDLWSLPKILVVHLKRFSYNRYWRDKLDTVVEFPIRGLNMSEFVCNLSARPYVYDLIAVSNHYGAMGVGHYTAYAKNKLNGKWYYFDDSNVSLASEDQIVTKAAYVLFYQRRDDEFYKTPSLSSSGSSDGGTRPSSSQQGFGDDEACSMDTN
Method in brief: as §1

Measured: log2 ratio of Biotin-Ahx-Ub-VS probe labelling

O=C(CCl)N1CCC[C@@H]1c1ccon1
inactive: USP34 -0.0339 | USP36 -0.122 | USP38 -0.189 | USP39 0.0959 | USP4 -0.394
